Screening results from PubChem BioAssay.
CYP2C19 act = cytochrome P450 2C19 (human) activation. recombinant CYP2C19, luciferin-H EGE luminescence; hits give high values; 0 = fully inhibited enzyme, 1 = untreated enzyme. activation factor at 5 µM. 96,000 tested, under 10 active. AID 1025;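 active = activation factor of at least 2 at 5 µM in the primary screen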
Target sequence (P33261 whole entry, looked up): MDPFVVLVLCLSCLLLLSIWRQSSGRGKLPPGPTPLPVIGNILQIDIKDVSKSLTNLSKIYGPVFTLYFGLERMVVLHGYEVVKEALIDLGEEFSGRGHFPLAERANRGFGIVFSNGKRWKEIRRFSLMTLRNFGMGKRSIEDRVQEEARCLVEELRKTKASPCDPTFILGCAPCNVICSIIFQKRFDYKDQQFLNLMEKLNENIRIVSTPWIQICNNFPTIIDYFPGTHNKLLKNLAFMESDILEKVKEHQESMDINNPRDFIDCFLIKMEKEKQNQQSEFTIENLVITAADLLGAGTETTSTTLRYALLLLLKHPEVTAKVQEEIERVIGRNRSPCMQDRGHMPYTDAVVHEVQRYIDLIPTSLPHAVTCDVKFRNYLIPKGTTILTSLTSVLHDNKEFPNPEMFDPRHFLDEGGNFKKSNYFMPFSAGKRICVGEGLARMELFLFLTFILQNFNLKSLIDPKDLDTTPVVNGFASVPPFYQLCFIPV
CYP2C9 inhib = blocks human cytochrome P450 2C9; P11712; CYP2C9 Supersomes, luciferin-H conversion, luminescence; inhibition, % at 5 µM; 96,000 compounds, 20% hits; AID 777;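 active = blocking of liver enzyme CYP2C9 beyond about 50% at 5 µM, limit read from the data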
CYP2C9 activ = CYP2C9 (human) activation | 96,000 compounds, 1.4% hits | activation factor at 5 µM | recombinant CYP2C9, luciferin-H conversion, luminescence; hits give high values; factor 1 = untreated enzyme, 0 = blocked | P11712 | AID 1024;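 active = activation factor of 2 or more for CYP2C9 at a 5 µM dose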
PostGolgi yeast = growth inhibition of a yeast mutant, post-Golgi transport screen. post-Golgi transport phenotypic cell assay. 98,000 compounds, 0.9% hits. inhibition, % at 10 µM;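 also: yeast cells grown in 1536-well plates; yeast grown about 18 h at 30C before absorbance read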
CYP2C19 inhib = blocks human cytochrome P450 2C19; CYP2C19 Supersomes, luciferin-H EGE luminescence, 30 min; inhibition, % at 5 µM; 96,000 compounds, 21% hits;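 active = CYP2C19 inhibition above a set limit at 5 µM in the primary screen, cut at about 50% in these data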
PostGolgi ctrl = growth of the yeast control strain, post-Golgi counter-screen; efflux-deficient yeast background strain, growth absorbance A615, 16 h; inhibition, % at 10 µM; 98,000 compounds, 5% hits; AID 738
Large screens that a line does not name were inactive. Rows were chosen to be rich in hits. Some 32% of all compounds tested hit in one or more screens of this group. Rule as the data show it, unless noted: active = inhibition above about 30%; inactive = the rest.

O=S(=O)(NC1CC1)c1ccc(S(=O)(=O)N2CCCC(c3nc(-c4cccnc4)no3)C2)cc1 (stereo unspecified)	CYP2C9 inhib 59, CYP2C19 inhib 70
Cc1ccc(C)n1-c1sc2c(c1C#N)CCC(C)C2 (stereo unspecified)	none
O=C(NCc1ccc2c(c1)OCO2)c1cccc(C(=O)NCc2ccc3c(c2)OCO3)c1	none
O=C1Nc2ccc([N+](=O)[O-])cc2C1(O)N1CCCCC1 (stereo unspecified)	none
O=C(Nc1ccccc1)O/N=C/c1ccncc1	CYP2C9 inhib 60, CYP2C19 inhib 70
CNC(=S)N1N=C(c2ccc(C)cc2)CC1c1ccc(Br)cc1 (stereo unspecified)	CYP2C9 inhib 92, CYP2C19 inhib 55, PostGolgi ctrl 35
COc1ccc(NC(=O)CC(=O)Nc2ccc(OC)cc2OC)c(OC)c1	none
Cc1ccc(Cn2nc(C)c(NC(=O)c3cc(-c4ccc5c(c4)OCO5)on3)c2C)cc1	CYP2C9 inhib 53
Cc1cc(C)nc(N(C#N)S(=O)(=O)c2ccccc2)n1	none
CC1CC(C)CN(CCCNC(=O)C2CCC(=O)N2C2CCCC2)C1 (stereo unspecified)	none
N#CC(c1cccc(C(F)(F)F)c1)(c1ncc(C(F)(F)F)cc1Cl)N1CCOCC1 (stereo unspecified)	CYP2C19 inhib 52
CCC(=O)N1CCN(c2ccccc2NC(=O)COc2ccccc2Cl)CC1	CYP2C9 inhib 93.5, CYP2C19 inhib 87.3
COCCN(CCOC)C(=O)c1c[nH]c2ccc(S(=O)(=O)N(C)c3ccc(F)cc3)cc2c1=O	none
O=C(CCCn1c(=O)[nH]c2cc(Cl)ccc2c1=O)NCCC1=CCCCC1	none
O=C(OC(C(=O)NCc1ccc2c(c1)OCO2)c1ccccc1F)c1ccco1 (stereo unspecified)	CYP2C9 inhib 67
COc1cc(N)ccc1Cc1ccc(N)cc1OC	CYP2C19 inhib 77.9
O=C(O)C1CCCCC1C(=O)NCCc1ccc(Cl)cc1 (stereo unspecified)	CYP2C19 inhib 75
c1ccc(Cn2c(-c3cccs3)nc3nc4ccccc4nc32)cc1	none
CCOC(=O)N1CCN(C(=O)CSCC(=O)Nc2nc(-c3ccc(OC)cc3)cs2)CC1	CYP2C9 inhib 82.7, CYP2C19 inhib 83.7, PostGolgi ctrl 30.4
COc1ccc(OC)c(-n2nnnc2SCC(=O)NCc2ccc3c(c2)OCO3)c1	CYP2C9 inhib 60, CYP2C19 inhib 81
CCN1C(=O)NC(c2cc(Br)ccc2OC)C(C(=O)OC)=C1C (stereo unspecified)	none (no result: CYP2C19 act, CYP2C9 inhib, CYP2C9 activ, CYP2C19 inhib)
Cc1cccn2c(=O)c3cc(C(=O)NCCc4ccccc4)c(=N)n(CCCn4ccnc4)c3nc12	CYP2C9 inhib 57.8, CYP2C19 inhib 55.1
FC(F)(F)c1ccc(N2CCN(c3cc(-c4ccccc4)nc4ncnn34)CC2)nc1	PostGolgi ctrl 56.6
CC(Nc1ccc(Br)cn1)c1cc(Cl)ccc1O (stereo unspecified)	CYP2C9 inhib 86, CYP2C19 inhib 82, PostGolgi ctrl 31
Nc1nnc(SCCOc2ccc(Br)cc2)s1	CYP2C19 inhib 82
CN1C(=O)/C(=C2/C=Cc3ccccc3N2CCCS(=O)(=O)O)SC1=S	CYP2C9 inhib 53
COc1ccc(C(=O)c2c(C(F)(F)F)oc3c2C(=O)c2ccccc2C3=O)cc1	CYP2C9 inhib 78, PostGolgi yeast 84, CYP2C19 inhib 75, PostGolgi ctrl 46
O=C(CSc1ccc(Cl)cc1)N1CCN(c2ncc(C(F)(F)F)cc2Cl)CC1	CYP2C9 inhib 81.2
O=C(CSc1nc2ccccc2n1CC(=O)N1CCCC1)Nc1ccc2c(c1)OCO2	none
COc1ccccc1C1N(c2ccc(F)cc2)C(=O)C2CCCN21 (stereo unspecified)	none
COc1ccc(-c2noc(CCC(=O)N3CCN(c4cc(C)ccc4C)CC3)n2)cc1	CYP2C9 inhib 77.6, CYP2C19 inhib 64.6
Cc1ccc(S(=O)(=O)N2CCCC2C(=O)N(C)Cc2cccs2)cc1 (stereo unspecified)	none
N#C/C(Cn1c[n+](NC(=O)Nc2ccccc2)cn1)=N/O	none
CCN(C(=O)CSc1nc(-c2ccccc2)c(-c2ccccc2)[nH]1)C1CCS(=O)(=O)C1 (stereo unspecified)	none
Cn1c(=O)c2c(n(C)c1=O)=NC1(CCCCC1)N=2	none
COc1cccc(Cn2nnc(C(=O)NCc3ccccc3Cl)c2N)c1	CYP2C9 activ 2.9
COC(=O)c1ccccc1NC(=O)c1cc(OC)cc(OC)c1	none
Cc1cc(NC(=O)CSc2c3c(nc4ccccc24)CCC3)no1	CYP2C9 inhib 56, CYP2C19 inhib 55
CC(=O)N1CCN=C1SCc1ccc(F)cc1	none
CC(=O)N1CCCc2cc(S(=O)(=O)N3CCc4ccccc4C3)ccc21	CYP2C19 inhib 74
COc1ccc(CNC(=O)c2csc(Cc3ccc(Cl)cc3)n2)cc1	CYP2C9 inhib 62, CYP2C19 inhib 57
COC(=O)C1=CN(CCCN2CCCC2=O)C=C(C(=O)OC)C1c1ccccc1C(F)(F)F	PostGolgi yeast 35.6
CCCn1c(=O)[nH]c(=O)c2c1nc(-c1ccc3c(c1)OCCO3)n2CCN1CCOCC1	none
O=C(c1ccco1)N1CCN(C(=O)c2cc3c(s2)-c2ccccc2OC3)CC1	none
CCC(=O)Nc1cc(-c2nn(C)c(=O)c3ccccc23)ccc1N1CCCCC1	CYP2C9 inhib 81
CNC(=S)NNC(=O)c1cccn(Cc2cccc(Cl)c2)c1=O	none
CCOC(=O)Cc1csc(-n2sc3ccccc3c2=O)n1	none
COc1cccc(C2C(C(=O)c3cccs3)=C(O)C(=O)N2c2cc(C)on2)c1 (stereo unspecified)	CYP2C9 inhib 58
CCc1ccc(NC(=O)CSc2nnc(COc3ccc4c(c3)CCCC4)o2)cc1	none
Oc1ccccc1-c1cc(-c2cccc(F)c2)n[nH]1	none
Cc1ccc(-n2ncc(C#N)c2/N=C/N2CCN(C)CC2)cc1	none
CN(C)c1ccc(CN(C(=O)C2COc3ccccc3O2)C2CCS(=O)(=O)C2)cc1 (stereo unspecified)	CYP2C9 inhib 65, CYP2C19 inhib 94
CC1(C)CC(=O)c2cc(C(=O)N3CCN(CCO)CC3)c(=O)n(-c3ccc(Cl)cc3)c2C1	none
CCCC1=C(C(=O)OCC)C(c2ccccc2OCC)NC(=O)N1C (stereo unspecified)	CYP2C9 inhib 81, CYP2C19 inhib 81
CCOc1cc2[nH]c(=S)n(CC3CCCN3CC)c(=O)c2cc1OCC (stereo unspecified)	none
CCCOc1ccc(-c2nc(C#N)c(NCCCn3ccnc3)o2)cc1	none (no result: CYP2C19 act, CYP2C9 inhib, CYP2C9 activ, CYP2C19 inhib)
COC(=O)C1=C(C)N(c2ccc(C)cc2)/C(=C/c2cccs2)C1=O	PostGolgi ctrl 33
CCOC(=O)C1CCc2sc(N)c(C#N)c21 (stereo unspecified)	none
CCC(=O)NC1=C(NC(C)c2ccccc2)C(=O)c2ccccc2C1=O (stereo unspecified)	CYP2C9 inhib 52.2
CCC(CC)C(=O)NCc1ccccc1OC	none
Cc1cc(OCCCC(=O)N2CCCCC2)cc(C)c1Cl	CYP2C19 inhib 93
N#CC1=C(N)NC(SCc2ccc(Cl)cc2)=C(C#N)C12CCCCC2	CYP2C9 inhib 100, PostGolgi yeast 48, CYP2C19 inhib 100
CC(=O)CC1(O)C(=O)N(CN2CCN(c3ccccc3)CC2)c2ccccc21 (stereo unspecified)	none
